This is an account of results in PubChem BioAssay.

The source made the active and inactive calls. Unless noted, how the calls were made is not given here.

The nature of experiment [1]: compounds binding Alexa647 anti-His antibody – biochemical, small-molecule microarray, 635 nm fluorescence, artefact control for SMM control protein annotation, primary screen (AID 1128).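 Further: score merges feature fluorescence with signal-to-noise for each printed compound spot.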 The settings on record: higher = more signal.
The subject of experiment [2] is Human papillomavirus type 1a E7 protein (residues 1-88). The experiment is described as follows: HPV1a E7 small-molecule binders, primary screen, biochemical, small-molecule microarray, residues 1-88, 635 nm (AID 1129). To be noted: small-molecule microarray binding, fluorescence 635 nm; higher = more signal.
Experiment [3] deals with Focal adhesion kinase 1 (Homo sapiens) (UniProt Q05397). The experiment is described as follows: PTK2 protein binding on printed compound slides – biochemical, small-molecule microarray, 635/667 nm fluorescence, BSA, DTT, primary screen (AID 1130).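 Further: composite of spot emission at 667 nm and signal to noise over triplicate slides.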 To be noted: 635 nm fluorescence, higher = more signal.
For experiment [4], the system named is Fibrinogen (Alexa647-labelled). The experiment is described as follows: Alexa647-fibrinogen binding to printed small molecules – biochemical, small-molecule microarray, 635/667 nm fluorescence, artefact control for SMM control-protein annotation, profiling panel (AID 1131).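 Further: z-score merges 667 nm fluorescence with per-spot signal-to-noise over triplicate slides.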 The settings on record: fibrinogen-A647 binding fluorescence, higher = more signal.
The target of experiment [5] is Follistatin (Homo sapiens) (UniProt P19883). The experiment is described as follows: FST protein binding to printed compounds – biochemical, small-molecule microarray, 635/667 nm fluorescence, primary screen (AID 1132). To be noted: 635 nm fluorescence, higher = more signal.
For experiment [6], the target named is Fibroblast growth factor 2 (Homo sapiens) (UniProt P09038). The experiment is described as follows: basic fibroblast growth factor binding to printed compounds – biochemical, small-molecule microarray, 635/667 nm fluorescence, primary screen (AID 1133). The settings on record: FGF2, fluorescence 635/667, higher = more signal.
A short description of experiment [7]: JC-1 mitochondrial potential readout, lung cancer cells – cell-based, A549, JC-1 fluorescence, basal, 24 h, 100 nL, profiling panel (AID 1138).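 Further: A549 lung adenocarcinoma cells under basal conditions with no added stimulus; test concentration not given here.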 To be noted: higher = more signal.
Experiment [8] deals with Lefty1. The experiment is described as follows: Lefty1 protein binding to printed compounds – biochemical, small-molecule microarray, 635/667 nm fluorescence, primary screen (AID 1139). The settings on record: fluorescence 635/667, higher = more signal.
Experiment [9] has as its system wheat germ agglutinin (Triticum aestivum), Alexa647-labelled. The experiment is described as follows: Alexa647-WGA lectin binding to printed small molecules – biochemical, small-molecule microarray, 635/667 nm fluorescence, artefact control for SMM control-protein annotation, profiling panel (AID 1140).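 Further: score merges 667 nm feature emission with signal to noise over triplicate slides.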 To be noted: WGA-A647 binding, 635 nm fluorescence, higher = more signal.

For experiment [10], the target named is Luciferin 4-monooxygenase (Photinus pyralis) (UniProt P08659). The experiment is described as follows: inhibition of purified Photinus pyralis luciferase – biochemical, luminescence, purified enzyme, 2006 set, primary screen (AID 1141).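 Further: cell-free assay with purified firefly luciferase at 100 ng per well in PBS; test concentration not given here.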 The settings on record: purified firefly luciferase, SteadyGlo luminescence, 30 min; higher = more signal, called active from +8 up or from −8 down.

In experiment [11] the test system is Wnt5a (protein binding on small-molecule microarray). The experiment is described as follows: small molecules binding Wnt5a protein – biophysical, small-molecule microarray, 635/667 nm fluorescence, primary screen (AID 1142).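 Further: fluorescence read at 667 nm with signal to noise per printed feature.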 To be noted: 635 nm fluorescence, higher = more signal.
Experiment [12] in a line: ATP-based viability of Huh7 replicon cells – cell-based, CellTiter-Glo luminescence, basal, 48 h, cytotoxicity control for HCV replication inhibitor project, primary screen (AID 1143).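 Further: Huh7 hepatoma cells carrying a hepatitis C replication reporter with no stimulus; test concentration not given here.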 To be noted: higher = more signal, called active from +8 up or from −8 down. On the technique in general: A replicon is a self-replicating genome or part of one, used to study replication in cells.

Experiment [13] is described as follows: Pseudomonas biofilm growth suppression – PAO1 strain, BacTiter-Glo luminescence, LB-PBS, primary screen (AID 1144). To be noted: P. aeruginosa PAO1 biofilm, 12 h, higher = more signal.
A short description of experiment [14]: basal CRE-LacZ reporter activity in PC12 – cell-based, unstimulated, primary screen (AID 1145). The settings on record: no forskolin, luminescence, 4.5 h, higher = more signal, called active from +8 up or from −8 down.
The nature of experiment [15]: forskolin-driven CRE-LacZ activity in PC12 – cell-based, CRE-LacZ reporter, forskolin-stimulated, primary screen (AID 1146).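 Further: PC12 cells with 6xCRE LacZ reporter stimulated by forskolin 10 µM; beta-galactosidase reporter signal reflecting CREB driven transcription.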 The settings on record: luminescence, 4.5 h, higher = more signal, called active from +8 up or from −8 down.
Experiment [16] concerns the target Streptavidin (Streptomyces avidinii) (UniProt P22629). The experiment is described as follows: compounds binding control protein streptavidin – biophysical, small-molecule microarray, 635/667 nm fluorescence, artefact control for SMM compound annotation, primary screen (AID 1147).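 Further: signal reflects streptavidin binding to arrayed compounds as a control protein.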 The settings on record: higher = more signal.
Experiment [17] in a line: probe aInhba binding on compound microarray – biochemical, small-molecule microarray, 635/667 nm fluorescence, primary screen (AID 1148).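 Further: score merges 667nm spot fluorescence with signal-to-noise for antibody binding to printed compounds.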 The settings on record: higher = more signal.
Experiment [18] has as its target Torsin-1A (Homo sapiens) (UniProt O14656). The experiment is described as follows: TOR1A wild-type binding on microarray – cell lysate, small-molecule microarray, lysate, 635/667 nm, primary screen (AID 1149). The settings on record: COS7 hTOR1A-WT lysate, 635 nm fluorescence, higher = more signal.
Experiment [19] has the same target. The experiment is described as follows: torsin A mutant lysate binding on microarrays – cell lysate, small-molecule microarray, COS7 lysate, 635/667 nm fluorescence, primary screen (AID 1150).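 Further: score pools 667 nm emission and signal to noise measuring lysate protein binding.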 To be noted: COS7 hTOR1A mutant lysate, 635 nm fluorescence, higher = more signal.
Experiment [20] deals with Sonic hedgehog protein (Shh). The experiment is described as follows: Sonic hedgehog microarray binding compounds – biochemical, small-molecule microarray, 635/667 nm fluorescence, primary screen (AID 1151).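 Further: Shh protein binding to compounds spotted on small-molecule microarray slides; score combines spot fluorescence intensity with signal-to-noise across triplicate slides.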 The settings on record: 635 nm fluorescence, higher = more signal.

Sequence of Streptavidin (Streptomyces avidinii) (P22629 whole entry, looked up): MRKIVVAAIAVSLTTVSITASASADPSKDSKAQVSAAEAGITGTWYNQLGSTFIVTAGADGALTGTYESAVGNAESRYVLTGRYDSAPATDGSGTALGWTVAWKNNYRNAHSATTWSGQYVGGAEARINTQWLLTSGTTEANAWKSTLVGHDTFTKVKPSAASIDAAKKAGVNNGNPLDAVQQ
Sequence of Focal adhesion kinase 1 (Homo sapiens) (Q05397 whole entry, looked up): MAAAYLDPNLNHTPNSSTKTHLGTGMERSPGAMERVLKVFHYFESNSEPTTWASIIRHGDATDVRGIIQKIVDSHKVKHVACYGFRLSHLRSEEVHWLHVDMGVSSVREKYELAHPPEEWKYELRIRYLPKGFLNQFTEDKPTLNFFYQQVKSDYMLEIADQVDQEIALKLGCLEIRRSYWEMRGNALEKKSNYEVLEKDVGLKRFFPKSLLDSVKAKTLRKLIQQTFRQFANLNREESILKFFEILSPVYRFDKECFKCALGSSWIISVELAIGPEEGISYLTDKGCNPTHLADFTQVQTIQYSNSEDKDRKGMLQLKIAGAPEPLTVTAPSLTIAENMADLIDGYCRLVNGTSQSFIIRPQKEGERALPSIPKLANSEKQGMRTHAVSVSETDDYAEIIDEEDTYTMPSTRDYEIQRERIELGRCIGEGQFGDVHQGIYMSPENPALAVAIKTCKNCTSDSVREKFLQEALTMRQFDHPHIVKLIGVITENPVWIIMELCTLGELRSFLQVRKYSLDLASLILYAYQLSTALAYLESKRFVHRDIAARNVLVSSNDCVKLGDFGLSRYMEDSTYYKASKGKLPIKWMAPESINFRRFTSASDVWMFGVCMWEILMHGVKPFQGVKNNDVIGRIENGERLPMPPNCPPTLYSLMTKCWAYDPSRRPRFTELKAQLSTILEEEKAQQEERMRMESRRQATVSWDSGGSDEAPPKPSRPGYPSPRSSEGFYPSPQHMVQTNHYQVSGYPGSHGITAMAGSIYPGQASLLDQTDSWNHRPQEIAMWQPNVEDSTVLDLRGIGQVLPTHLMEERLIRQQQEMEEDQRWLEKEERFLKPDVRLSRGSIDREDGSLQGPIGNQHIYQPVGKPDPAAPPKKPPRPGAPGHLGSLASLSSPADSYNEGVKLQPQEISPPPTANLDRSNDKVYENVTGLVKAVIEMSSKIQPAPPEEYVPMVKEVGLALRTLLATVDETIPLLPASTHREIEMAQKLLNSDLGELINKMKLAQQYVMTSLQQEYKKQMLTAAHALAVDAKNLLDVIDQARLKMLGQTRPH
Sequence of Follistatin (Homo sapiens) (P19883 whole entry, looked up): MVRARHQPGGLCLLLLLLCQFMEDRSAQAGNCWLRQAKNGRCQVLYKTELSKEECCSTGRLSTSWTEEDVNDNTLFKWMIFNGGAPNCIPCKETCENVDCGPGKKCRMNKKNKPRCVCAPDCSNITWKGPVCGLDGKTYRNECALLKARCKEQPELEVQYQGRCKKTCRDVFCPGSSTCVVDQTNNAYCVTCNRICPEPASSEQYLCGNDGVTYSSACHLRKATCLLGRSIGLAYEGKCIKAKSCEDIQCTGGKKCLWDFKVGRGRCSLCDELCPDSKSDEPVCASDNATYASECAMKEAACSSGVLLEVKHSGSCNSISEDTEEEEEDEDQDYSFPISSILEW
Sequence of Torsin-1A (Homo sapiens) (O14656 whole entry, looked up): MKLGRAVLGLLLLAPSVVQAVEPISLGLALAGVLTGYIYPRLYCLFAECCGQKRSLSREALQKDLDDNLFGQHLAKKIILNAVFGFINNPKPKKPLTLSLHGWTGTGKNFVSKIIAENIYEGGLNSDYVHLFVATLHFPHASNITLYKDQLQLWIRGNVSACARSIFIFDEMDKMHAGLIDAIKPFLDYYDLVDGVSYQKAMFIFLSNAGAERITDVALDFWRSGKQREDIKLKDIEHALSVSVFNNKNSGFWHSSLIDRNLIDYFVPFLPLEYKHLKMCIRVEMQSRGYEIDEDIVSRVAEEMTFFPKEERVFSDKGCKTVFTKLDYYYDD
Sequence of Fibroblast growth factor 2 (Homo sapiens) (P09038 whole entry, looked up): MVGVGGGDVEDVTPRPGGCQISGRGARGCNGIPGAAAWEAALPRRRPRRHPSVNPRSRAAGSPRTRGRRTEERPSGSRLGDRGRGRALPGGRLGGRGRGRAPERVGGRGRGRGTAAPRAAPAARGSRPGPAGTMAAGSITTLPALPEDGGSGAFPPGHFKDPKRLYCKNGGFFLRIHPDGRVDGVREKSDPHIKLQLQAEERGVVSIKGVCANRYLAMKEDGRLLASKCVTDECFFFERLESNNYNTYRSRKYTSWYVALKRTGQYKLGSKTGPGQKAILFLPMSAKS
Sequence of Luciferin 4-monooxygenase (Photinus pyralis) (P08659 whole entry, looked up): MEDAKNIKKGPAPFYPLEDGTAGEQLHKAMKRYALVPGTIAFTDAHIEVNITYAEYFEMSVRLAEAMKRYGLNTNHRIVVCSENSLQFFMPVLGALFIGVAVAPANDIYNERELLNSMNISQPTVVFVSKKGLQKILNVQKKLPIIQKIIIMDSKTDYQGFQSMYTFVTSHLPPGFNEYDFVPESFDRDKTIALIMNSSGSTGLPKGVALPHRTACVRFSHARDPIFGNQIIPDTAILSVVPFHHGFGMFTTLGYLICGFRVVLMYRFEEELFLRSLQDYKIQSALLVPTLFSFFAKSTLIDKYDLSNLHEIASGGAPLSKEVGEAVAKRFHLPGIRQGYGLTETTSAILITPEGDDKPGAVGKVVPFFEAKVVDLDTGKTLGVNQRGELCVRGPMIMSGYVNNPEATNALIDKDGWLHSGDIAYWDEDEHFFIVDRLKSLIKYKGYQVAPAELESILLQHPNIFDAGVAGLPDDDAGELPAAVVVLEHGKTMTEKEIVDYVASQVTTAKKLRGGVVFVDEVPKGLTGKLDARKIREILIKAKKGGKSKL

As for `CS(=O)(=O)CCOC(=O)C1=CC(CCCO)=CC(C2CC2)N(Cc2cccc(OC(F)(F)F)c2)C=C1C(=O)OCCS(C)(=O)=O` (stereo not given), the composite z-score was 1.96 in [1]; 0.852 in experiment [2]; 0.386 in experiment [3]; 0.701 in experiment [4]; -0.0478 in [5]; -0.256 in experiment [6]. Besides, the composite z-score in experiment [8] is 0.126; in [9], 0.927; in [11], 0.0607; in [16] it was -0.358; in [17] it was 0.0082; in experiment [18], 1.29. Also, the composite z-score in experiment [19] was 2.13; in experiment [20], 0.186. Also, the z-score is 1.62 in experiment [7]; -1.6 (inactive) in experiment [10]; -1.21 (inactive) in experiment [12]; 0.154 (inactive) in experiment [13]; 4.86 (inactive) in experiment [14]; 0.0235 (inactive) in experiment [15].

Consider `COCCOC(=O)N1C(=O)[C@@]2(c3cc(C#CCC(C(=O)OC)C(=O)OC)ccc31)[C@H](c1ccc(OCCO)cc1)N1[C@H](c3ccccc3)[C@H](c3ccccc3)OC(=O)[C@H]1[C@@H]2C(=O)Nc1nc2ccccc2s1`, for which the composite z-score in experiment [1] is 0.572; in experiment [2], 1.16; in experiment [3], -0.14; in [4] it was 0.973; in [5] it was 1.24; in [6], 0.35. Also, the composite z-score in experiment [8] is 1.06; in [9], 0.671; in [11] it was 0.0015; in experiment [16], 0.067; in [17] it was -0.101; in [18], 0.212. Besides, the composite z-score in experiment [19] came out at 0.264; in experiment [20] it was 1.6. Also, the z-score in [7] was -2.17; in [10], -1.2 (inactive); in experiment [12], -1.79 (inactive); in experiment [13] it was -0.45 (inactive); in experiment [14], 0.0384 (inactive); in [15], 0.282 (inactive).

As to `Cc1ccc(F)cc1S(=O)(=O)N[C@@H]1CCN(Cc2cccc3[nH]ccc23)C1`, the composite z-score in [1] is 0.134; in experiment [2], 0.179; in experiment [3], -0.271; in experiment [4], -0.383; in experiment [5], 1.26; in experiment [6], 0.932. The composite z-score was 0.69 in experiment [8]; -0.227 in [9]; 0.148 in experiment [11]; -0.0164 in experiment [16]; 0.143 in experiment [17]; 0.495 in experiment [18]. Besides, the composite z-score in experiment [19] is 0.913; in experiment [20] it was 0.969. For the same compound, the z-score in experiment [7] is 0.443; in experiment [10], -0.0287 (inactive); in experiment [12], -2.35 (inactive); in experiment [13], -0.0885 (inactive); in experiment [14], 1.13 (inactive); in experiment [15] it was -0.714 (inactive).

As for `COc1cc(CO)cc(I)c1O[C@H]1C=C(C(=O)NCCO)C[C@@H](NCC2CCCCC2)[C@@H]1O`, the composite z-score was 0.72 in [1]; 0.283 in [2]; 0.211 in experiment [3]; 0.0646 in experiment [4]; 0.521 in experiment [5]; 0.566 in experiment [6]. The composite z-score in [8] was 0.302; in experiment [9], 0.672; in [11], -0.042; in experiment [16], 0.0581; in [17] it was 0.0422; in [18] it was -0.549. Also, the values for the composite z-score in [19] and in experiment [20] were -0.262 and -0.397, respectively. The z-score is -0.0493 in [7]; 0.734 (inactive) in experiment [10]; -0.731 (inactive) in experiment [12]; -0.893 (inactive) in experiment [13]; -0.0534 (inactive) in experiment [14]; -0.269 (inactive) in experiment [15].

For `C=C(/C(=C/C[C@@H](OC(C)=O)c1ccc(CO)o1)c1cc(C(=O)OC)ccc1OC)C(C)C`, the composite z-score in experiment [1] was 1.54; in [2], 0.659; in experiment [3], 0.571; in experiment [4], 0.0384; in [5], 0.913; in [6], 0.682. The composite z-score was 0.564 in experiment [8]; 0.427 in experiment [9]; 0.201 in [11]; -0.446 in [16]; 0.148 in experiment [17]; 0.431 in [18]. In addition, the composite z-score in [19] amounted to 0.549; in experiment [20], 1.07. Further, the z-score was -0.237 in experiment [7]; -3.52 (inactive) in [10]; -0.143 (inactive) in experiment [12]; -0.0434 (inactive) in experiment [13]; 0.247 (inactive) in [14]; 2.78 (inactive) in experiment [15].
